Drawing on PubChem BioAssay (Tox21), this text covers Potency and outcome for eight molecules.

Experiment [1] is described as follows: qHTS assay to identify small molecule HDAC inhibitors (AID 1259364).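 Note: wild-type HCT-116 cells with endogenous class I/II HDAC activity; top concentration of the series differs between compounds; nearly all actives have a fitted effect of over 45% in size.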 In short, it runs like this:
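HCT-116 wt cells, 1,500/well, overnight attach. Compounds (DMSO) 2 h, 37 °C. HDAC-Glo I/II, 30 min RT. Luminescence.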
A general note: qHTS replaces the single test concentration by a dilution series.

A short description of experiment [2]: qHTS assay to identify small molecule HDAC inhibitors - cell viability counter screen (AID 1259365). Note: series mostly up to about 92 µM; nearly all actives have a fitted effect of over 50% in size. In short, it runs like this:
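To flag cytotoxic hits, 1,500 wild-type HCT-116 cells per well, plated the day before, receive test compounds for 2hr at 37 C before CellTiter-Glo reagent and a luminescence read.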

Experiment [3] can be described thus: qHTS assay to identify small molecule agonists of the sonic hedgehog signaling (Shh) pathway - cell viability counter screen (AID 1259366). Note: nearly all actives have a fitted effect of over 50% in size. An outline of the steps: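 Fluorescence from CellTiter-Fluor reports live cells in this counter screen. NIH/3T3-derived Gli1-Luc reporter cells receive test compounds for 24hr at 37C; reagent goes in at 23hr.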
A short description of experiment [4]: qHTS assay to identify small molecule antagonists of the sonic hedgehog signaling (Shh) pathway - cell viability counter screen (AID 1259367). Note: nearly all actives have a fitted effect of over 55% in size. An outline of the steps:
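Conditioned medium drove Shh signaling in 3T3 Gli1-Luc cells exposed to compounds at 37C and 5% CO2. Viability was determined from CellTiter-Fluor fluorescence, with reagent incubated 1 hr after 23 hr of treatment.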

Experiment [5] in a line: qHTS assay to identify small molecule agonists of the sonic hedgehog signaling (Shh) pathway (AID 1259368; calls by dose curve;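 note: NIH/3T3-derived 3T3Gli1-Luc cells carrying a stable Gli1-driven firefly luciferase reporter; series mostly up to about 92 µM; nearly all actives have a fitted effect of over 15% in size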). In short, it runs like this: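 Following a 24 hr incubation with DMSO-dissolved compounds at 37 C, 5% CO2, Gli1-Luc NIH/3T3-derived cells received luciferase reagent for 30 min at room temperature prior to luminescence measurement.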
A short description of experiment [6]: qHTS assay to identify small molecule antagonists of the sonic hedgehog signaling (Shh) pathway (AID 1259369; calls by dose curve; note: nearly all actives have a fitted effect of over 45% in size; note: potency is the fitted concentration of half-maximal effect). In short, it runs like this:
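Read-out is luminescence from a firefly luciferase gene controlled by the Gli1 response element, in 3T3Gli1-Luc cells pre-incubated 4hr then exposed to compounds and conditioned medium for 24hr.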

In experiment [7] the target is Estrogen receptor beta (Homo sapiens) (UniProt Q92731). In words: qHTS assay to identify small molecule agonists of the estrogen receptor beta (ER-beta) signaling pathway (AID 1259377; active = well fitted activation curve with a large enough effect in the signal ratio in the repeat runs, not every such curve was filed as active; the % refers to the signal ratio; note: potency is the fitted concentration of half-maximal effect). In short, it runs like this:
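Screening used GripTite ER-beta-UAS-bla cells held in 2% charcoal-stripped FBS medium. After overnight (16 hr) compound incubation at 37C, beta-lactamase activity was detected with a FRET substrate by fluorescence.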

Experiment [8] has the same target. The experiment in a line: qHTS assay to identify small molecule antagonists of the estrogen receptor beta (ER-beta) signaling pathway (AID 1259378; active = well fitted inhibition curve with a large enough effect in the signal ratio in the repeat runs, not every such curve was filed as active; the % refers to the signal ratio). In short, it runs like this:
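ER-beta-UAS-bla HEK293T (GripTite) cells in 2% charcoal-stripped FBS medium were preincubated 6 hr at 37C, dosed with compound, then stimulated with 1 nM E2 (final) for 16 hr; beta-lactamase reporter read by B/G FRET fluorescence after 2 hr substrate loading.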

Experiment [9] can be described thus: qHTS assay to identify small molecule agonists of the androgen receptor (AR) signaling pathway in the presence of an antagonist - cell viability counter screen (AID 1259379).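 Note: MDA-kb2 human breast cancer cells carrying an MMTV luciferase reporter; series mostly up to about 92 µM; nearly all actives have a fitted effect of over 25% in size.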 An outline of the steps: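 Each compound was tested at 15 concentrations on MDA-kb2 cells in the presence of 3.0uM nilutamide. Viability was measured by CellTiter-Fluor fluorescence after a 16 hr incubation at 37C in a CO2-free atmosphere.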

Experiment [10] is described as follows: qHTS assay to identify small molecule agonists of the estrogen receptor beta (ER-beta) signaling pathway - cell viability counter screen (AID 1259380). Note: nearly all actives have a fitted effect of over 30% in size. Note: potency is the fitted concentration of half-maximal effect. In short, it runs like this:
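Compounds dissolved in DMSO were pin-transferred onto ER-beta-UAS-bla HEK293T cells that had settled 6 hr, and exposure ran 16 hr at 37C. Following the reporter read, CellTiter-Glo luminescence after 30 min at room temperature indicated cytotoxicity.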

Experiment [11] in a line: qHTS assay to identify small molecule antagonists of the estrogen receptor beta (ER-beta) signaling pathway - cell viability counter screen (AID 1259382). Note: series mostly up to about 92 µM; nearly all actives have a fitted effect of over 55% in size. An outline of the steps: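 CellTiter-Glo ATP luminescence measured after the LiveBLAzer read in the same wells; ER-beta-UAS-bla HEK293T cells, 16 hr compound treatment with 1nM 17-beta-estradiol agonist at 37C, 5% CO2.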

Experiment [12] has as its target Estrogen receptor (Homo sapiens) (UniProt P03372). The experiment in a line: qHTS assay to identify small molecule agonists of the estrogen receptor alpha (ER-alpha) signaling pathway in the presence of an antagonist (AID 1259383; calls by dose curve; note: top concentration of the series differs between compounds; nearly all actives have a fitted effect of over 15% in size). In short, it runs like this:
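Luminescent ERE-luciferase reporter, VM7Luc4E2 cells (endogenous ER-alpha); 10.0nM ICI-182,780 final; 15-point compound titration; 22hr at 37C; ONE-Glo, 30min RT.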

Experiment [13] can be described thus: qHTS assay to identify small molecule agonists or antagonists of the thyroid stimulating hormone receptor (TSHR) signaling pathway - wild type cell line counter screen (AID 1259384; calls by dose curve). An outline of the steps: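 Wild-type HEK293 cells were plated 18 h at 37 C/5% CO2, pin-dosed with compound plus Ro20-1724 medium, held 30 min at room temperature, then given cAMP-d2 and anti-cAMP-cryptate; fluorescence was read after 1 h. Fifteen concentrations, triplicate.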

A short description of experiment [14]: qHTS assay to identify small molecule agonists of the estrogen receptor alpha (ER-alpha) signaling pathway in the presence of an antagonist - cell viability counter screen (AID 1259386).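 Note: series mostly up to about 92 µM; cells exposed to compounds for 22 h at 37 °C before the viability read; nearly all actives have a fitted effect of over 30% in size.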 In short, it runs like this:
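Using estrogen-depleted VM7Luc4E2 cells, the 15-concentration compound series was applied together with 10.0nM ICI-182,780 and incubated 22hr at 37C/5% CO2. Cell viability was then scored by CellTiter-Fluor.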

The target of experiment [15] is Progesterone receptor (Homo sapiens) (UniProt P06401). The experiment in a line: qHTS assay to identify small molecule agonists of the progesterone receptor (PR) signaling pathway (AID 1346784; calls by dose curve; note: nearly all actives have a fitted effect of over 30% in size; note: potency is the fitted concentration of half-maximal effect). An outline of the steps: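 Seed PR-UAS-bla HEK 293T cells (2% charcoal-stripped FBS), incubate 6 hr at 37C; add compounds in DMSO, 16 hr at 37C; add LiveBLAzer B/G substrate, 2 hr RT; read fluorescence intensity.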

The nature of experiment [16]: qHTS assay to identify small molecule phospholipidosis (PLD) inducers (AID 1259344; active = well fitted curve in the direction sought with a large enough effect; an effect the other way counts as inactive or inconclusive). An outline of the steps:
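After 4 h attachment on collagen I, HepG2 cells were dosed with compound alongside LipidTOX Red, kept 24 h at 37 C, fixed, and imaged for lamellar phospholipid pits.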

The target of experiment [17] is Progesterone receptor (Homo sapiens) (UniProt P06401). In words: qHTS assay to identify small molecule antagonists of the progesterone receptor (PR) signaling pathway (AID 1346795; active = well fitted inhibition curve with a large enough effect in the signal ratio in the repeat runs, not every such curve was filed as active; the % refers to the signal ratio). In short, it runs like this: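 Screening used a GripTite HEK293T line with PR-responsive UAS-beta-lactamase. Cells were challenged with compound in the presence of 1 nM R5020 final for 16 hr at 37C; B/G FRET substrate, 2 hr room temperature, fluorescence.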

Experiment [18] addresses Thyrotropin receptor (Homo sapiens) (UniProt P16473). In words: qHTS assay to identify small molecule antagonists of the thyroid stimulating hormone receptor (TSHR) signaling pathway (AID 1259385; calls by dose curve; note: nearly all actives have a fitted effect of over 20% in size). In short, it runs like this: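 TSHR-HEK293 cells were plated and held 18 h at 37C/5% CO2, then given compound plus Ro20-1724 and stimulated with TSH at 1.5 ng/mL final. After 30 min at room temperature, cAMP was detected with cAMP-d2/anti-cAMP-cryptate (1 h) by fluorescence.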

In experiment [19] the target is Androgen receptor (Homo sapiens) (UniProt P10275). In words: qHTS assay to identify small molecule agonists of the androgen receptor (AR) signaling pathway in the presence of an antagonist (AID 1259381; calls by dose curve; note: potency is the fitted concentration of half-maximal effect; nearly all actives have a fitted effect of over 15% in size). In short, it runs like this: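 Plated MDA-kb2 cells (3,000/well) were pre-incubated 5hr, given nilutamide (3.0uM final) or buffer, then dosed with compounds in DMSO at 15 concentrations. Luciferase activity was quantified by luminescence after 16hr at 37C.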

Values joined by “and” are separate entries in the source; they are usually repeats but may differ in a detail not shown here. Equal values may be shown once. Inconclusive results are not listed. The source holds several records for some structures; these can differ, active in one and inactive in another. Active and inactive are the calls of the source. Unless noted, calls come from the whole dose curve; as a rule, active = well fitted curve in the direction sought with a large enough effect in the repeat runs; inconclusive = weak or mixed curves; inactive = no such curve, though single readings can be large; an effect the other way counts as inactive or inconclusive.

Estrogen receptor beta (Homo sapiens), sequence (Q92731 whole entry, looked up): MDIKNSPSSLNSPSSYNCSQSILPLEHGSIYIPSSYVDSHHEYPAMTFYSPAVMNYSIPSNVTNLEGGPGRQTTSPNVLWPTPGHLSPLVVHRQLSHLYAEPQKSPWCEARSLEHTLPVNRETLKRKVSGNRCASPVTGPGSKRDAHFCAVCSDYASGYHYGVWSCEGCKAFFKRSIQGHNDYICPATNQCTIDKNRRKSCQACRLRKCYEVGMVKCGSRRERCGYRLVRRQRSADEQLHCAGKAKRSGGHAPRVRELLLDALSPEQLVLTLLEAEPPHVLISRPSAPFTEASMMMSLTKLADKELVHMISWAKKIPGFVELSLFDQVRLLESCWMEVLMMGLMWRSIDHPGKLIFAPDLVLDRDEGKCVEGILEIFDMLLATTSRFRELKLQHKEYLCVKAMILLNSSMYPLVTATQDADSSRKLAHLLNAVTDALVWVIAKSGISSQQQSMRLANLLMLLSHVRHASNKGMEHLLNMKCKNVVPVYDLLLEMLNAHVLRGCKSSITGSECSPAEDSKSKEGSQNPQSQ
Thyrotropin receptor (Homo sapiens), sequence (P16473 whole entry, looked up): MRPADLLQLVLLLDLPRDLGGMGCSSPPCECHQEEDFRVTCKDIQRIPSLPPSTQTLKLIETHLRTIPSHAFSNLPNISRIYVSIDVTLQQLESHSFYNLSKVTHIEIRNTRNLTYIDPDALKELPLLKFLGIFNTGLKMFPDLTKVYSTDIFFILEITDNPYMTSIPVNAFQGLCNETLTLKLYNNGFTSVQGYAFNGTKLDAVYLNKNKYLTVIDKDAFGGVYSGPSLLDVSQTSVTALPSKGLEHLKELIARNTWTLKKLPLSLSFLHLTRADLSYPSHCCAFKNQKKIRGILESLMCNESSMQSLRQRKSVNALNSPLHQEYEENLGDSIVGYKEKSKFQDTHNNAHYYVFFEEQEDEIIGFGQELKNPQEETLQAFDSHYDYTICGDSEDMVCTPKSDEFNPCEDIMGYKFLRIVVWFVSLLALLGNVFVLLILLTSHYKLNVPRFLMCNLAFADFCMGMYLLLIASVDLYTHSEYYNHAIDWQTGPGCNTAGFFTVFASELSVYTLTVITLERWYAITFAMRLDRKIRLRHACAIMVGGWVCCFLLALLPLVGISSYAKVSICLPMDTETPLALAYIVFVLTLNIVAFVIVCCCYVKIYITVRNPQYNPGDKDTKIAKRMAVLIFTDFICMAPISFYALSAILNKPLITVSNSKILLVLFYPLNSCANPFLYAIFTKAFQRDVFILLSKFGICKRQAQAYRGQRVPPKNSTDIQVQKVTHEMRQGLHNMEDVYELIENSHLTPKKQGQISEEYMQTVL
Progesterone receptor (Homo sapiens), sequence (P06401 whole entry, looked up): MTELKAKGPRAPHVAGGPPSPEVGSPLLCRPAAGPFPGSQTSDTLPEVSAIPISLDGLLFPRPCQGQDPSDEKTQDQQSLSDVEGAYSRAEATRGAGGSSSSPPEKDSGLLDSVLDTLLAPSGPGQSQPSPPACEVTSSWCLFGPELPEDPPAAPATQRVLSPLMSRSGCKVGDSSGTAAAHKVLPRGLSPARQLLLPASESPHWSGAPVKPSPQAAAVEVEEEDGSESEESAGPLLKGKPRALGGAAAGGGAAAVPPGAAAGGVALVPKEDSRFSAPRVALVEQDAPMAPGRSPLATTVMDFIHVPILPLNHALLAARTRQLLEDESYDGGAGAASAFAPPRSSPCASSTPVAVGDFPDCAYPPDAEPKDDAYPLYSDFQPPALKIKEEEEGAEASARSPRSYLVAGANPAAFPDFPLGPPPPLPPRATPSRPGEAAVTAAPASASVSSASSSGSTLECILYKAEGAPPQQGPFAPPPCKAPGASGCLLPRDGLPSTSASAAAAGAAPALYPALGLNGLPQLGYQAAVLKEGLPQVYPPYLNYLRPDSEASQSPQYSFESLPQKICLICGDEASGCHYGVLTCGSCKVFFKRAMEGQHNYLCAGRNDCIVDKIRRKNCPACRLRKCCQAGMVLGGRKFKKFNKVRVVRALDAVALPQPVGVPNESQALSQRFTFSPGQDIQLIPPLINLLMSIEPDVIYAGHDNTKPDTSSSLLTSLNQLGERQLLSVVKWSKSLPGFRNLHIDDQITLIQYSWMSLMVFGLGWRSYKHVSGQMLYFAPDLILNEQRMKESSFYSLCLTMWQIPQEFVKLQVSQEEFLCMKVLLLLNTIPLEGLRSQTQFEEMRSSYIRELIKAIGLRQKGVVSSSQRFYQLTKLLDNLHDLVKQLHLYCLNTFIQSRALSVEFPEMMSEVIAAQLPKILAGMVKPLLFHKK
Estrogen receptor (Homo sapiens), sequence (P03372 whole entry, looked up): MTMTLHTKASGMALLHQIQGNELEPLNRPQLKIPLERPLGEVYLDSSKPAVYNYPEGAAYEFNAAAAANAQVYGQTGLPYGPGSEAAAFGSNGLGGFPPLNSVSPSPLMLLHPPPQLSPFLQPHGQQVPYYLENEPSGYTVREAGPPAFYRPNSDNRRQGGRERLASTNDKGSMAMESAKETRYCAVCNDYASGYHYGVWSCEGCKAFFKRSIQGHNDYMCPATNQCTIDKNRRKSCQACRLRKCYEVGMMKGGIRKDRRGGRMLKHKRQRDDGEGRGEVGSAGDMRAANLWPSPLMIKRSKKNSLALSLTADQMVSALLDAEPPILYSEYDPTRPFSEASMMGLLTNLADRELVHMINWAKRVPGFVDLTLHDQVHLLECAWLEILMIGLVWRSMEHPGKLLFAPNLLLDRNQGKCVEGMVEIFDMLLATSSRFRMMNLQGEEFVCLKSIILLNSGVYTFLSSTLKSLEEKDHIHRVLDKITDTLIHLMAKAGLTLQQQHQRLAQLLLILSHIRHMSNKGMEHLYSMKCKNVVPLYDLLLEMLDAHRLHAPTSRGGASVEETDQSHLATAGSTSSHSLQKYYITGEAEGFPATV
Androgen receptor (Homo sapiens), sequence (P10275 whole entry, looked up): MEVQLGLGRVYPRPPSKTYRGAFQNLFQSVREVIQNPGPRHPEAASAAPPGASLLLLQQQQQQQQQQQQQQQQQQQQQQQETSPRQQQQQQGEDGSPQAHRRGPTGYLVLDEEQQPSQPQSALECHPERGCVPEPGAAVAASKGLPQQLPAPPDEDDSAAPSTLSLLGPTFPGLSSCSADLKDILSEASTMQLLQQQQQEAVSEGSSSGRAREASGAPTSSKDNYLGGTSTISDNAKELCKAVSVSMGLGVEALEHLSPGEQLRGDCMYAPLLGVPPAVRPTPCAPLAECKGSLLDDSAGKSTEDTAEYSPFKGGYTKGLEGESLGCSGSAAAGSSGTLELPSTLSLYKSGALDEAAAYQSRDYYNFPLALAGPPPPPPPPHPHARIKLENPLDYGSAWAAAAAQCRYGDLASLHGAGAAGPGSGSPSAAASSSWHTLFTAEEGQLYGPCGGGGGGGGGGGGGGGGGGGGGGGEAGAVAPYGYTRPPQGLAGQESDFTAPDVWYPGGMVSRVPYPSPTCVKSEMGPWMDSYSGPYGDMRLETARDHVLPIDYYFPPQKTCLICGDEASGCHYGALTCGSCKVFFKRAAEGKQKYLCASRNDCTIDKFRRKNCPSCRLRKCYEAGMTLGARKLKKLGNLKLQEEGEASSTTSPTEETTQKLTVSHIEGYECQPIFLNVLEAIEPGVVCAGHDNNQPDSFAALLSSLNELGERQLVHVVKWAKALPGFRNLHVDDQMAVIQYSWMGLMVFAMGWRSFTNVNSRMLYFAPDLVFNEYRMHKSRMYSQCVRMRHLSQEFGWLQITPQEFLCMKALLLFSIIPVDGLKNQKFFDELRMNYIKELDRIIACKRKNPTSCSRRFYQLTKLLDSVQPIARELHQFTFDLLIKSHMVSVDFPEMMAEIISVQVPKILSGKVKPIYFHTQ

As to `CCCCN(CCCC)CCCC`, the Potency result in experiment [1], in experiment [3], in [4], in experiment [6], in experiment [7] and in [8] was “inactive” in each case. In addition, the Potency result in experiment [9], in experiment [10], in experiment [11], in experiment [12], in [14] and in experiment [15] was “inactive” each time. Moreover, the molecule was called inactive in experiment [2], in experiment [5] and in experiment [13].
For `OCc1cccnc1`, the outcome in [16], in experiment [2] and in experiment [5] was inactive. Besides, the Potency entry in [1], in experiment [3], in experiment [6], in experiment [9], in experiment [10] and in experiment [11] was “inactive” throughout. For the same molecule, the Potency entry in [12], in experiment [14], in [15] and in [17] was “inactive” throughout.
As to `ON=C1CCCCC1`, the Potency result in experiment [1], in [3], in experiment [4], in [7], in [8] and in experiment [9] was “inactive” throughout. Also, the Potency entry in experiment [10], in [11], in experiment [14] and in [15] was “inactive” in each case. In addition, the outcome in experiment [2], in [5] and in experiment [13] was inactive. The Potency entry in experiment [6] was “inactive and 27.3 µM (active)”.
For the molecule `C#C[C@]1(O)CC[C@H]2[C@@H]3CCC4=CC(=O)CC[C@@H]4[C@H]3CC[C@@]21C`, the molecule was called inactive in experiment [16], in [2], in experiment [5] and in experiment [13]. Besides, the Potency result in experiment [1], in experiment [3], in experiment [9], in experiment [11], in [18] and in experiment [14] was “inactive” throughout. Besides, the Potency was 21.7 µM (active) and 29.8 µM (active) in [6]; 1.37 µM (active) and 4.22 µM (active) in [7]; 48.6 µM (active) in experiment [10].
`CCCCC(CC)CO` (centres undefined): the Potency result in experiment [1], in experiment [3], in experiment [4], in experiment [6], in experiment [7] and in [9] was “inactive” each time. The Potency result in [10], in experiment [11], in experiment [18], in [14], in [15] and in [17] was “inactive” throughout. Besides, the result in experiment [2], in [5] and in [13] was inactive.
For `COc1ccc2cc([C@H](C)C(=O)O)ccc2c1`, the molecule was classed as inactive in experiment [16], in experiment [2], in experiment [5] and in [13]. For the same molecule, the Potency result in experiment [1], in experiment [3], in experiment [4], in [6], in experiment [9] and in [10] was “inactive” throughout. In addition, the Potency entry in experiment [11], in experiment [14], in experiment [15] and in [17] was “inactive” each time.
As to `c1ccc2scnc2c1`, the Potency entry in experiment [1], in experiment [3], in experiment [4], in [6], in experiment [7] and in experiment [8] was “inactive” each time. The Potency result in [9], in [10], in experiment [11], in experiment [12], in [18] and in experiment [14] was “inactive” each time. Besides, the Potency result in experiment [15] and in experiment [17] was “inactive” throughout. In addition, the outcome in experiment [2], in [5] and in [13] was inactive.
Take `C[C@H]1C[C@@H]2[C@H]([C@@H](O)C[C@@]3(C)[C@H]2CC[C@]3(O)C(=O)CO)[C@@]2(C)C=CC(=O)C=C12`: the outcome in experiment [16], in [2] and in experiment [5] was inactive. The Potency entry in experiment [1], in experiment [3], in [4], in [6], in experiment [9] and in experiment [10] was “inactive” throughout. Besides, the Potency result in experiment [11] and in experiment [14] was “inactive” each time. Besides, the Potency in experiment [19] was 54.5 nM (active) and 59.6 nM (active); in experiment [15], 48.6 µM (active).
